Inconclusive results are not listed. Activity calls are given as the source filed them. Unless noted, calls come from the whole dose curve; as a rule, active = well fitted curve in the direction sought with a large enough effect in the repeat runs; inconclusive = weak or mixed curves; inactive = no such curve, though single readings can be large; an effect the other way counts as inactive or inconclusive.
Legend:
[1] = qHTS assay to identify small molecule antagonists of the vitamin D receptor (VDR) signaling pathway - cell viability counter screen (AID 743225); note: nearly all actives have a fitted effect of over 50% in size
Procedure, shortened: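 VDR-bla HEK 293T cells, 4 h pre-incubation at 37C, then compound plus 1-alpha,25-dihydroxyvitamin D3 (3 nM final) for 16 h. After the beta-lactamase FRET read, CellTiter-Glo was added to the same wells; luminescence after 30 min at room temperature.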

[2] = qHTS assay to identify small molecule agonists of the NFkB signaling pathway - cell viability counter screen (AID 1159515; calls by dose curve; note: series mostly up to about 61 µM; nearly all actives have a fitted effect of over 55% in size)
Procedure, shortened: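 Plate 2,000 NFkB-bla ME-180 cells/well; incubate overnight. Add compounds, 5 hr at 37 C. Add FRET substrate, 1.5 hr RT. Add CellTiter-Glo, 30 min RT; read luminescence.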

[3] = qHTS assay to identify small molecule agonists of the endoplasmic reticulum stress response signaling pathway (AID 1159516; active = well fitted activation curve with a large enough effect in the signal ratio in the repeat runs, not every such curve was filed as active; the % refers to the signal ratio)
Procedure, shortened: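 Beta-lactamase expression from the ER stress response element in HeLa reporter cells is quantified with the LiveBLAzer B/G FRET substrate, read at 405 nm excitation after 2 hr at room temperature, following 5 hr compound treatment at 37 C.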

[4] = qHTS assay to identify small molecule agonists of the endoplasmic reticulum stress response signaling pathway - cell viability counter screen (AID 1159517; calls by dose curve; note: series mostly up to about 61 µM; nearly all actives have a fitted effect of over 50% in size)
Procedure, shortened: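 Cytotoxicity of test compounds toward ESRE-bla HeLa cells was assessed after 5 hr exposure. The luminescent CellTiter-Glo signal was measured 30 min after reagent addition.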

[5] = qHTS assay to identify small molecule antagonists of the retinoid-related orphan receptor gamma (ROR-gamma) signaling pathway - cell viability counter screen (AID 1159520); note: nearly all actives have a fitted effect of over 50% in size
Procedure, shortened: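 Tet-on ROR gamma CHO cells (1,000/well) were plated 4 hr, given compounds in DMSO for 2 hr at 37 C, then induced with 1 uM final doxycycline for 16 hr. Viability was read as ATP by CellTiter-Glo luminescence after 30 min.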

[6] = target: Nuclear receptor ROR-gamma (Homo sapiens) (UniProt P51449); assay: qHTS assay to identify small molecule antagonists of the retinoid-related orphan receptor gamma (ROR-gamma) signaling pathway (AID 1159521;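 note: CHO cells with doxycycline inducible ROR-gamma driving an RORE luciferase reporter; top concentration of the series differs between compounds; nearly all actives have a fitted effect of over 50% in size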)
Procedure, shortened: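 Tet-on RORγ CHO cells carrying a ROR response element–luciferase reporter were pretreated with compounds for 2 h, then induced with 1 uM (final) doxycycline hyclate for 16 h at 37 C. Antagonism was read as decreased ONE-Glo luminescence.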

[7] = qHTS assay to identify small molecule agonists of the AP-1 signaling pathway - cell viability counter screen (AID 1159525; calls by dose curve; note: nearly all actives have a fitted effect of over 55% in size)
Procedure, shortened: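 Each titration point was normalised to DMSO and tetra n-octyl ammonium bromide controls. The read was Cell Titer Glo luminescence after 30 min at RT, following 5 h compound exposure of ME-180 AP-1-bla cells at 37 °C.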

[8] = qHTS assay to identify small molecule agonists of the AP-1 signaling pathway (AID 1159526; calls by dose curve)
[9] = target: Retinoic acid receptor RXR-alpha (Homo sapiens) (UniProt P19793); assay: qHTS assay to identify small molecule agonists of the RXR signaling pathway (AID 1159527; calls by dose curve; note: nearly all actives have a fitted effect of over 35% in size)
Procedure, shortened: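 GeneBLAzer RXR-alpha-UAS-bla HEK 293T cells in medium with 2% charcoal-stripped FBS, pre-incubated 5 hr at 37 C, then exposed to compounds 16 hr. Beta-lactamase reporter read by FRET substrate, 2 hr room temperature, 460/530 nm emission.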

[10] = qHTS assay to identify small molecule antagonists of the retinoid acid receptor (RAR) signaling pathway - cell viability counter screen (AID 1159551); note: nearly all actives have a fitted effect of over 35% in size
Procedure, shortened: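 Viability of C3RL4 cells is quantified from ATP by luminescence after 6 h treatment at 37 C with compounds and 1 uM retinol.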

[11] = qHTS assay to identify small molecule antagonists of the retinoic acid receptor (RAR) signaling pathway (AID 1159552; note: nearly all actives have a fitted effect of over 50% in size)
Procedure, shortened: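 RARE-luc C3RL4 cells; cpds + 1 uM (final) retinol, 6 hr, 37 C/5% CO2; luciferase reagent, 30 min RT, luminescence readout. Inhibitors of retinol-driven signal scored.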

[12] = qHTS assay to identify small molecule agonists of the retinoic acid receptor (RAR) signaling pathway (AID 1159553)
Procedure, shortened: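 Compounds dissolved in DMSO were pinned onto C3RL4 cells seeded the previous day, and plates were held 6 hr at 37 C. RARE-driven luciferase output was then read by luminescence.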

[13] = qHTS assay to identify small molecule antagonists of the estrogen related receptor (ERR) signaling pathway from Tox21 library - cell viability counter screen (AID 1224834); note: nearly all actives have a fitted effect of over 30% in size
Procedure, shortened: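 In this quantitative HTS format, ERR cells receive compounds in DMSO and are incubated for 17.5 h at 37 C. Live-cell protease activity is then detected with CellTiter-Fluor.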

[14] = target: Luciferin 4-monooxygenase (Photinus pyralis) (UniProt P08659); assay: qHTS assay to identify small molecule inhibitors of firefly luciferase (AID 1224835); note: series mostly up to about 120 µM; nearly all actives have a fitted effect of over 25% in size
Procedure, shortened: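 Quantitative HTS format; KM concentrations of both substrates. Purified P. pyralis FLuc activity quantified from luminescence images.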

[15] = qHTS assay to identify small molecule agonists of the constitutive androstane receptor (CAR) signaling pathway - cell viability counter screen (AID 1224836); note: series mostly up to about 92 µM; nearly all actives have a fitted effect of over 45% in size
Procedure, shortened: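 HepG2 cells stably carrying hCAR and a CYP2B6-2.2kb reporter were plated 4 h, then given compounds at 15 concentrations plus PK11195 (final 0.75 uM). After 23 h at 37 C, viability was read by CellTiter-Fluor fluorescence.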

[16] = qHTS assay to identify small molecule antagonists of the constitutive androstane receptor (CAR) signaling pathway - cell viability counter screen (AID 1224837); note: series mostly up to about 92 µM; nearly all actives have a fitted effect of over 45% in size
Procedure, shortened: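 In quantitative HTS format, compounds at 15 concentrations were applied to HepG2 cells double-transfected with hCAR and CYP2B6-2.2kb under 50 nM CITCO stimulation; live-cell protease activity was read after 23 hr via CellTiter-Fluor.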

[17] = qHTS assay to identify small molecule antagonists of the estrogen related receptor signaling pathway with the pleiotropic PPARgamma coactivator (PGC) from Tox21 10K library - cell viability counter screen (AID 1224840; active = well fitted cell-killing curve with a large enough effect in the repeat runs, not every such curve was filed as active; note: nearly all actives have a fitted effect of over 40% in size)
Procedure, shortened: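 Viability counter screen, PGC/ERR cells: 17.5 h compound exposure at 37 C, CellTiter-Fluor fluorescence endpoint.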

[18] = target: Nuclear receptor subfamily 1 group I member 3 (Homo sapiens) (UniProt Q14994); assay: qHTS assay to identify small molecule antagonists of the constitutive androstane receptor (CAR) signaling pathway (AID 1224838); note: nearly all actives have a fitted effect of over 40% in size
Procedure, shortened: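 CITCO-stimulated (50 nM final) HepG2 cells stably transfected with hCAR and CYP2B6-2.2kb luciferase were exposed to compounds at 15 concentrations for 24 h at 37 C/5% CO2. A luciferase reagent was added and luminescence recorded after 30 min.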

[19] = target: Nuclear receptor subfamily 1 group I member 3 (Homo sapiens) (UniProt Q14994); assay: qHTS assay to identify small molecule agonists of the constitutive androstane receptor (CAR) signaling pathway (AID 1224839);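 note: HepG2 cells stably carrying human CAR and a CYP2B6 luciferase reporter; series mostly up to about 92 µM; nearly all actives have a fitted effect of over 15% in size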
Procedure, shortened: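 HepG2 cells stably expressing hCAR and a CYP2B6-2.2kb luciferase reporter were treated with compounds at 15 concentrations plus 0.75 uM PK11195 (final) for 24 h at 37 C; luminescence was read after ONE-Glo addition.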

[20] = qHTS assay to identify small molecule agonists of the RXR signaling pathway - cell viability counter screen (AID 1159529)
Procedure, shortened: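 RXR-alpha-UAS-bla HEK 293T cells in medium with 2% charcoal-stripped FBS were preincubated 5 hr, then exposed to compounds for 16 hr at 37 C. Viability was read as CellTiter-Glo luminescence after 30 min at room temperature.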

Measured: Potency

Chain of Luciferin 4-monooxygenase (Photinus pyralis) (P08659 whole entry, looked up): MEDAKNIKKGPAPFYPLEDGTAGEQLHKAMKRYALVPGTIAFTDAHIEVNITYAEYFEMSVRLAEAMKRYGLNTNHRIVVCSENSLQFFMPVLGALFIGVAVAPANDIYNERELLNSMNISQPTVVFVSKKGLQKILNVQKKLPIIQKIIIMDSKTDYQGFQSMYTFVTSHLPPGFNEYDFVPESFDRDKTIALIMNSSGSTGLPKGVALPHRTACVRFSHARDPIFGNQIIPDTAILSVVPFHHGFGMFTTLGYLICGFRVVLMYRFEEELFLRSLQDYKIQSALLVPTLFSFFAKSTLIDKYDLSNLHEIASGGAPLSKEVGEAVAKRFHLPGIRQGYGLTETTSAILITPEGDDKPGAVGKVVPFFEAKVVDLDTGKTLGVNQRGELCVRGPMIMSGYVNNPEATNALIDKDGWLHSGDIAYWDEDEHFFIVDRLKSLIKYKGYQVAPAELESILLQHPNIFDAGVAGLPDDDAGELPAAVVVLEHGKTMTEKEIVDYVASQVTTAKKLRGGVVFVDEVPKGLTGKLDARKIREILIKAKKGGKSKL
Chain of Nuclear receptor subfamily 1 group I member 3 (Homo sapiens) (Q14994 whole entry, looked up): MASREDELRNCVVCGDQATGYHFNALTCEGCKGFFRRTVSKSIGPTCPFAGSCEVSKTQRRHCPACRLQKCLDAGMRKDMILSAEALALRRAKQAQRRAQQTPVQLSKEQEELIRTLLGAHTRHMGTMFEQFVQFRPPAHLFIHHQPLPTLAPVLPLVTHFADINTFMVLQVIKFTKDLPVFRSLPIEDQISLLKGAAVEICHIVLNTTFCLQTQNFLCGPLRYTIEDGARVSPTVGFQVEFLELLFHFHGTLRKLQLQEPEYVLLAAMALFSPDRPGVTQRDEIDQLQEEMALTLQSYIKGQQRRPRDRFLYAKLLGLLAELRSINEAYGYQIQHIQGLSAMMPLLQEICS
Chain of Retinoic acid receptor RXR-alpha (Homo sapiens) (P19793 whole entry, looked up): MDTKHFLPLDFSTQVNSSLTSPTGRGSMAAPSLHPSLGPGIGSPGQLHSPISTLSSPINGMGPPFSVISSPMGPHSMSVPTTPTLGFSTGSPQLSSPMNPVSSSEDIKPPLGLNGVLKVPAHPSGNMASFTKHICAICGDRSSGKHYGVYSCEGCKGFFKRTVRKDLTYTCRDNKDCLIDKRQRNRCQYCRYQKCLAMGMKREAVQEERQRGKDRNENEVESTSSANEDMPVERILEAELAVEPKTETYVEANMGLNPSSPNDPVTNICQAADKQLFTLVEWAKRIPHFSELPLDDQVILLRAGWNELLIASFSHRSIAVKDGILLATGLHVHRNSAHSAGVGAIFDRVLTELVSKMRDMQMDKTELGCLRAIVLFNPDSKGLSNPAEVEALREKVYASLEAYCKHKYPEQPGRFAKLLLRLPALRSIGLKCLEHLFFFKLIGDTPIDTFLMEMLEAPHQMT

CC(=O)SC[C@@H](C)C(=O)N1CCC[C@H]1C(=O)N[C@@H](Cc1ccccc1)C(=O)O
not listed: [18] | [19] | [20]
inactive: all other assays above

BrCCOc1ccccc1
not listed: [18] | [19] | [20]
inactive: all other assays above

Cc1cc(=O)oc2cc(O[C@@H]3SC[C@@H](O)[C@H](O)[C@H]3O)ccc12
not listed: [13] | [19] | [20]
inactive: all other assays above

CC1(C)CC(N)CC(C)(C)N1
not listed: [17] | [20]
inactive: all other assays above

CCOC(=O)CC
not listed: [1] | [17] | [20]
inactive: all other assays above

Cc1ccc(O)c(C(=O)c2ccccc2)c1
not listed: [1] | [18] | [19] | [20]
inactive: all other assays above

C=CC(=O)OCC[N+](C)(C)C
not listed: [18] | [19] | [20]
inactive: all other assays above

CC(C)C(C)C
not listed: [1] | [11] | [13] | [18]
inactive: all other assays above

— PubChem BioAssay (Tox21)
